Assay outcomes deposited in PubChem BioAssay by several laboratories.
Only some compounds are listed: those with a hit (about 2.6% of all), similar ones and a draw of the others.
TROY NFkB inh: TROY signaling inhibition | hit rate 0.98% among 360,000 | AID 1347056 | inhibition, % at 10 µM | Q293 LMP1-TROYcd NF-kB luciferase reporter, 4 h;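 active = compounds whose plate-normalised and pattern-corrected inhibition of the luciferase reporter signal at the single screening dose is 50% or more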
LGR2 inh: inhibitors of bursicon-induced Drosophila LGR2 receptor cAMP signaling; HEK293 LGR2, CRE-luciferase, bursicon-stimulated, 4 h; hit rate 0.35% among 380,000; inhibition, % at 9.99 µM; AID 720647;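 active = drop in luminescence signal, shown as inhibition above about 50% in the replicate tests, limit read from the data, passing the limit was not always enough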;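 note: agonist challenge used bursicon conditioned medium at about half maximal strength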
LMP1 NFkB inh: inhibitors of Epstein-Barr LMP1-induced NF-kappaB reporter; LMP1-induced NF-kappaB luciferase reporter cells, luminescence; inhibition, % at 12.5 µM; hit rate 0.69% among 350,000; in the data active = inhibition above about 41%;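 note: 0% = neutral control wells and 100% = reference inhibitor control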
EWS-Fli block: EWS/Fli transcriptional activity inhibition. A673 NR0B1-luciferase reporter, viability-normalised. inhibition, % at 12.6 µM. hit rate 0.67% among 350,000;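 active = mean inhibition of at least 50% after viability correction, with every replicate also passing that limit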;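 note: firefly luciferase signal divided by Alamar Blue viability fluorescence both relative to DMSO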
TWEAK-Fn14 inh: blocks TWEAK-Fn14 interaction in a reporter cell assay. hit rate 2% among 360,000. TWEAK-stimulated Fn14 reporter cells, luciferase luminescence, 8 h. inhibition, % at 10 µM; in the data active = inhibition above about 50%
* marks the source's active call; other numbers are inactive results; . = not tested or not shown.

SMILES	TROY NFkB inh	LGR2 inh	LMP1 NFkB inh	EWS-Fli block	TWEAK-Fn14 inh
O=C1CC(c2ccccc2)CC(O)=C1C=NCc1ccc(Cl)c(Cl)c1 (configuration not stated)	.	.	7	.	76*
Cc1cc(=O)oc(C)c1C(=O)N1CCCc2ccccc21	12	.	-4	.	97*
C[C@@H]1CN([C@H](C)CO)C(=O)c2cc(NS(=O)(=O)c3ccc(F)cc3)ccc2O[C@@H](C)CCCCO[C@@H]1CN(C)Cc1ccc(C(=O)O)cc1	.	12	.	1	.
COc1ccc(/C=C/C(=O)c2ccc3c4c(cccc24)CC3)cc1OC	-7	-22	11	.	52*
Cc1noc(C)c1NC(=O)Nc1ccc2c(c1)C(=O)N([C@@H](C)CO)C[C@@H](C)[C@@H](CN(C)Cc1ccc(Cl)c(Cl)c1)O2	.	30	.	-2	.
CCc1ccc(-c2nc(-c3ccncc3)no2)cc1	34	.	16	.	76*
O=Cc1cc(OCc2ccccc2)ccc1[B-](F)(F)F	-8	-9	55*	45	2
Cc1ccc(S(=O)(=O)N(C)C[C@@H]2OCCCC[C@H](C)Oc3ccc(NS(=O)(=O)c4ccc(F)cc4)cc3C(=O)N([C@H](C)CO)C[C@H]2C)cc1	.	14	.	2	.
COc1ccc(-n2c(-c3ccccc3)c[n+]3c2CCC3)cc1	-8	10	24	17	86*
COc1ccc(C(=O)CSC(=S)N2CCCCC2)cc1	12	.	.	.	60*
Cc1ccc(NC(=O)NNS(=O)(=O)c2ccc(Br)cc2)cc1	0	.	66*	.	-6
COc1cccc(C(=O)CSc2nccn2C)c1	-18	-12	-6	-74	86*
O=C(O)c1ccc(/C=N/Nc2nc3ccccc3[nH]2)cc1	19	7	-4	-10	-7
CNC[C@@H]1Oc2ccc(NC(=O)Nc3ccc(F)cc3)cc2C(=O)N([C@H](C)CO)C[C@H]1C	.	1	.	-3	.
N#C[C@H]1[C@@H](c2ccc(C#Cc3ccccc3F)cc2)[C@@H](CO)N1C(=O)C1CCCCC1	.	-2	.	12	.
C[C@H](CO)N1C[C@H](C)[C@H](CN(C)C(=O)Nc2ccc(F)cc2)Oc2ncc(/C=C/c3ccccc3)cc2C1=O	.	18	.	.	.
CCN1C(=O)/C(=C/C=C2/SCCN2C)SC1=S	29	.	9	.	68*
CC(C)(C)c1ccc(C(=O)O/N=C(\N)c2ccccn2)cc1	89*	102*	74*	75*	103*
CCS(=O)(=O)Nc1ccc(-c2nc3cccnc3s2)cc1	44	27	-8	27	69*
COc1ccc(NC(=O)Nc2ccc3c(c2)C(=O)N([C@H](C)CO)C[C@@H](C)[C@@H](CN(C)C(=O)C2CCCCC2)OCCCC[C@@H](C)O3)cc1	.	-4	.	-2	.
CC(=O)N1CCc2cc(S(=O)(=O)C(C)CC(=O)NCc3ccc(C)o3)ccc21 (configuration not stated)	-11	19	6	-9	0
CSc1nc2cc3c(cc2n1C(=O)c1ccc(C)cc1)OCCO3	-14	.	44*	.	-14
COc1cc(C(C)=O)ccc1OCC(=O)Nc1ccc(S(=O)(=O)N2CCCCC2)cc1	9	-14	0	4	14
C=C1C(=O)[C@]23C[C@H]1CC[C@H]2[C@]1(C)[C@@H](O)CC[C@@](C)(C(=O)O)[C@H]1C[C@@H]3O	4	-27	.	11	40
COc1c(Br)cc([N+](=O)[O-])c(OC)c1C(=O)NC(=O)Nc1cc(Cl)cc(Cl)c1	52*	.	0	40	13
SMILES	TROY NFkB inh	LGR2 inh	LMP1 NFkB inh	EWS-Fli block	TWEAK-Fn14 inh
COc1ccc(N=C2NN=C(c3ccc4c(c3)OCCO4)CS2)cc1	7	.	-29	.	7
CN1C(=O)c2cc(NC(=O)c3cccc(C(F)(F)F)c3)ccc2OC[C@H]2O[C@H](CC(=O)O)CC[C@@H]21	.	-24	.	10	.
O=C(CSc1nnc(-c2c[nH]c3ccccc23)o1)N(Cc1ccccc1)c1ccc(F)cc1	31	.	-5	.	64*
C[C@@H]1CCCCO[C@H](CN(C)Cc2ccncc2)[C@H](C)CN([C@@H](C)CO)C(=O)c2cc(NC(=O)NC3CCCCC3)ccc2O1	.	-1	.	56*	.
C[C@H](CO)N1C[C@H](C)[C@@H](CN(C)Cc2ccccc2)OCCCC[C@H](C)Oc2ccc(NC(=O)Nc3ccc4c(c3)OCO4)cc2C1=O	.	8	.	64*	.
O=C(N/N=C/c1cccnc1)c1cc(-c2ccc(Cl)cc2)nc2ccccc12	0	-13	-7	12	-22
CC(=O)Nc1cccc(-c2ccnc3c2CC(C)(C(=O)Nc2cccc(OC(F)(F)F)c2)O3)c1 (configuration not stated)	42	16	.	52*	16
O=C(Nc1ccccc1Br)C1CC(=O)N(c2ccc3c(c2)OCCO3)C1 (configuration not stated)	12	11	0	-5	5
COc1cccc2c1C(=O)c1c(O)c3c(c(O)c1C2=O)CC(O)(C(=O)CO)CC3OC1CC(N(C)C)C(O)C(C)O1 (configuration not stated)	57*	.	87*	64*	97*
C[C@H](CO)N1C[C@H](C)[C@@H](CN(C)S(C)(=O)=O)Oc2ncc(C#CC3(O)CCCC3)cc2C1=O	.	10	.	-2	.
Cn1ccnc1Sc1ccccc1[N+](=O)[O-]	24	6	-3	12	9
CC(=O)c1c(C)[nH]c(C(=O)Nc2ccc(C)c(S(=O)(=O)N(C)C)c2)c1C	-40	-33	-19	-122	-1
O=C(C[C@@H]1CC[C@@H]2[C@H](COC[C@H](O)CN2Cc2ccncc2)O1)NCc1ccncc1	.	1	.	9	.
